PLK1 PBD inh: qHTS for Inhibitors of PLK1-PDB (polo-like kinase 1 - polo-box domain): Primary Screen; Serine/threonine-protein kinase PLK1 (Homo sapiens), P53350; Plk1 PBD binding of FITC phosphopeptide, fluorescence polarization; Potency, µM, for inactives: max response, negative = inhibition, usual class: inhibitors; actives 2.8% (n = 360,000); also: series mostly up to about 57 µM; nearly all actives have a fitted effect of over 65% in size
Sfp inh: qHTS Assay for Inhibitors of Bacillus subtilis Sfp phosphopantetheinyl transferase (PPTase). 4'-phosphopantetheinyl transferase ffp (Bacillus subtilis), Q9F4F7. Biochemical Sfp PPTase activity, qHTS. Potency, µM, inactives show largest response in the series, negative = inhibition, usual class: inhibitors. actives 3.5% (n = 310,000). AID 1490, 2009;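 also: the enzyme is Sfp with the accession as filed and its product quenches rhodamine fluorescence; 0% = enzyme reaction without inhibitor and -100% = no enzyme wells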
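Fluorescence-quenching assay: 15 nM Sfp-PPTase preincubated 15 min at room temperature with compound, then 5 uM rhodamine-CoA and 12.5 uM BHQ-2-labelled YbbR peptide added. Fluorescence (ex 525/em 598 nm) read at start and after 30 min; difference gives rate.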
Tau fibril ThT: qHTS for Inhibitors of Tau Fibril Formation, Thioflavin T Binding | AID 1460, 2008 | actives 2.1% (n = 270,000) | Microtubule-associated protein tau (Homo sapiens), P10636 | Potency, µM (doses to about 57.4 µM), without a hit: top-dose activity, negative = inhibition, actives largely listed as inhibitors | recombinant tau K18 P301L, heparin-induced fibrillization, ThT fluorescence; also: nearly all actives have a fitted effect of over 55% in size
Target sequence (P10636 561-689 P618L limits assumed): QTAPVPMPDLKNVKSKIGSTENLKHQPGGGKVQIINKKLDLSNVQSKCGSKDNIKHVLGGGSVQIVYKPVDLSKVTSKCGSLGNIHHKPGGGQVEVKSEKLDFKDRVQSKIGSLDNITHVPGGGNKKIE
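Aggregation was driven by heparin (20 uM final) acting on recombinant tau […] bearing P301L in 100 mM sodium acetate pH 7; fibrils were detected with Thioflavin T.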
Tau FP inhib: qHTS for Inhibitors of Tau Fibril Formation, Fluorescence Polarization; Microtubule-associated protein tau (Homo sapiens), P10636; K18 P301L tau heparin fibrillization, Alexa594 FP, 6 h; Potency, µM (series often up to 57.7 µM), for the others: top-dose activity, negative = inhibition, actives largely listed as inhibitors; actives 0.39% (n = 280,000); also: nearly all actives have a fitted effect of over 55% in size
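Human K18 P301L fragment (15 uM unlabeled plus 0.24 uM Alexa 594-labeled) in 100 mM sodium acetate pH 7 with compound, aggregation induced by 20 uM heparin for 6 hr at 37 C. ThT (30 uM) added for 1 hr, then Alexa 594 FP read.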
VDR inh: Inhibitors of the vitamin D receptor (VDR): qHTS | Vitamin D3 receptor (Homo sapiens), P11473 | VDR-SRC2-3 peptide fluorescence polarization, 2 h | Potency, µM, for the others: max response, negative = inhibition, actives largely listed as inhibitors | actives 0.93% (n = 400,000) | AID 504847, 2011
Target sequence (P11473 whole entry, looked up): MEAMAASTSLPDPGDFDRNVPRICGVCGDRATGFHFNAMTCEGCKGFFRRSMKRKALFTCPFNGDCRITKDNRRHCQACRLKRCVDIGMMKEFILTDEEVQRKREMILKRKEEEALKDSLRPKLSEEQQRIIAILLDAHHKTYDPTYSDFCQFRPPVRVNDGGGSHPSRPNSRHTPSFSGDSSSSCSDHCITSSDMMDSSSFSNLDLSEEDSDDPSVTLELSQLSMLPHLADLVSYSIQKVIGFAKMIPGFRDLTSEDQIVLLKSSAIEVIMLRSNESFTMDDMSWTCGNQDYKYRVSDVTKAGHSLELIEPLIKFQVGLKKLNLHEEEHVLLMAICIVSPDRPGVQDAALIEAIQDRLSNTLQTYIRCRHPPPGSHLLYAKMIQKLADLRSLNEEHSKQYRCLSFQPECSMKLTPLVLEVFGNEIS
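Fluorescence polarization assay of small-molecule disruption of VDR binding to coregulator peptide SRC2-3. Compounds and controls pin-transferred, then read after 2 h incubation at ambient room temperature.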
Tau fluor cs: Counterscreen qHTS for Inhibitors of Tau Fibril Formation, Fluorescence Polarization; Potency, µM (top dose mostly 57.7 µM), for the others: at the highest dose activity change, negative = decrease; AID 1463, 2008; actives 0.93% (n = 280,000); tau K18 P301L (four-repeat tau fragment) Alexa594 fluorescence, heparin fibrillization; also: nearly all actives have a fitted effect of over 55% in size
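Human K18 P301L tau (15 uM unlabeled plus 0.24 uM Alexa 594-labeled, final) in 100 mM sodium acetate pH 7 was mixed with compound and 20 uM heparin and incubated 6 hr at 37 C.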
* marks the source's active call; other numbers are inactive results; ? = inconclusive; · = no result shown; ! = a repeat was not active; [ ] = remark or other dose. Shown are actives, neighbours in structure and some others; about 6% of the full set was active somewhere. Calls follow the shape of the dose curve; as a rule, active = well fitted curve in the direction sought with a large enough effect; inconclusive = small, poorly fitted or top-dose-only effect, or another doubt; inactive = no such curve, though single readings can be large; an effect the other way counts as inactive or inconclusive. Unless noted, % is scaled to controls: 0 for no effect and ±100 for the full control effect; potency is read from the fitted curve at half-maximal effect.

SMILES	PLK1 PBD inh	Sfp inh	Tau fibril ThT	Tau FP inhib	VDR inh	Tau fluor cs
O=C(N/N=C/c1c(O)n(CCC2=CCCCC2)c(=S)[nH]c1=O)c1ccccc1	?	8%	25µM*	?	?	?
CCc1ccc(NC(=O)Cn2c(=O)oc3cc(S(=O)(=O)NCc4ccccc4)ccc32)cc1	·	·	-3%	?	5%	-16%
Cc1ccc(OCC(=O)N2CCN(CCc3ccncc3)CC2)cc1C	·	·	2%	-1%	8%	4%
NC(C(=O)O)c1cc(=O)[nH]o1 (stereo not drawn)	-2%	79µM*	-2%	-2%	-4%	1%
COc1ccc(N/N=C/c2c(O)n(-c3ccc(C)c(C)c3)c(=O)[nH]c2=O)cc1	?	-25%	18µM*	?	?	-25%
CC(C)CN(CC(C)C)c1ccc(C=C2C(=O)NC(=S)NC2=O)cc1[N+](=O)[O-]	2.7µM*	20µM*	25µM*	?	35µM*	?
C[n+]1c2cc(N)ccc2cc2ccc(N)cc21	0.67µM*	-13%	?	5%	25µM*!	?
NC(N)=N/N=C/c1c(Cl)cccc1Cl	-10%	100µM*!	-4%	-9%	3%	-10%
CC(C)C[C@H]1C(=O)N2CCC[C@H]2[C@]2(O)O[C@](NC(=O)[C@@H]3C=C4c5cccc6[nH]c(Br)c(c56)C[C@H]4N(C)C3)(C(C)C)C(=O)N12	·	-4%	?	8%	28µM*!	?
C[C@]12[C@H](O)CC3C(CC[C@@H]4C[C@@H](O)CC[C@]34C)[C@@]1(O)CC[C@@H]2C1=CC(=O)OC1 (stereo partly drawn)	·	5%	-1%	-5%	·	-7%
NC(N)=NN=C(/C=C/c1ccc([N+](=O)[O-])o1)/C=C/c1ccc([N+](=O)[O-])o1	·	50µM*	·	·	?	·
O=c1[nH]c(=S)[nH]c(O)c1C(c1ccccn1)c1c(O)[nH]c(=S)[nH]c1=O	-12%	25µM*	-15%	2%	2%	2%
CC(C)C(C)/C=C/C(C)C1CCC2C3=CC=C4CC(O)CCC4(C)C3CCC21C (stereo not drawn)	·	-4%	?	2%	?	-21%
COP(N)(=O)SC (stereo not drawn)	·	-8%	0%	-8%	1%	-3%
CN1CCN(c2ccc(N)cc2Cl)CC1	15µM*	?	?	4%	?	-15%
Cc1c(O)c(=O)ccn1C	-3%	56µM*	-13%	-10%	-10%	-9%
CCCN1C[C@H](C)N([C@H](c2ccc(C(=O)N(CC)CC)cc2)c2cccc(OC)c2)C[C@H]1C	·	13%	0%	-5%	?	-1%
c1ccc(CNCCc2ccc3c(c2)OCO3)nc1	-5%	-4%	-1%	3%	10%	2%
Cn1c(N2CCNCC2)nc2ccccc21	-10%	-3%	-12%	-3%	14%	-4%
CN1C(=O)C(=Cc2cn(CC(=O)N3CCCC3)c3ccccc23)C(=O)N(C)C1=O	27µM*	7%	·	·	-2%	·
CSc1cccc(NC(=O)C2CCN(C(=O)c3cnn(-c4ccccc4)c3-n3cccc3)CC2)c1	·	·	-6%	-15%	2%	?
CN1C(=O)C(=Cc2cn(CC#N)c3ccccc23)C(=O)N(C)C1=O	1.2µM*	-8%	·	·	-16%	·
CC(=O)N1CCN(c2ccc([N+](=O)[O-])cc2C=C2C(=O)NC(=O)NC2=O)CC1	?	-12%	?	-4%	6%	-9%
COc1ccc(CCn2c(O)c(C=NCc3cccnc3)c(=O)[nH]c2=O)cc1OC	27µM*	24%	3%	2%	-12%	5%
Cc1nn(CCC#N)c2c1P(=S)(N1CCCC1)OC(c1ccc(F)cc1)=N2 (stereo not drawn)	13µM*	10µM*	32µM*	?	25µM*	-25%
SMILES	PLK1 PBD inh	Sfp inh	Tau fibril ThT	Tau FP inhib	VDR inh	Tau fluor cs
C[C@@H](Cc1ccc(O)cc1)NC[C@@H](O)c1cc(O)cc(O)c1	·	18%	·	·	6%	·
COc1ccc(OC)c(N2C(=O)/C(=C/c3ccco3)C(=O)NC2=S)c1	2.4µM*	18µM*	·	·	?	·
CN1CC[C@@]2(C)c3cc(OC(=O)Nc4ccccc4)ccc3N(C)[C@@H]12	·	14%	32µM*	?	?	?
CCCOC(=O)c1c(C)oc2c1cc(NS(=O)(=O)c1ccc(OCC)cc1)c1ccccc12	·	·	1%	?	-11%	-30%
Cc1c(C=C2C(=O)NC(=O)NC2=O)c(=O)n(-c2ccccc2)n1C	?	3%	?	0%	4%	3%
COc1ccc2c(c1)CCC1[C@@H]2CCC2(C)[C@@H](NCCCCCCN3C(=O)C=CC3=O)CC[C@@H]12 (stereo partly drawn)	·	-26%	?	-13%	0%	-19%
Cn1c(=O)oc2cc(S(=O)(=O)NCc3cccnc3)ccc21	-6%	79µM*	·	5%	-15%	-3%
CSc1ccc(CN2CCN(C(=O)COc3cccc(C)c3)CC2)cc1	-9%	71µM*	0%	9%	13%	8%
COC(=O)[C@]1(C)CC[C@@]2(C)CC[C@@]3(C)C4=CC=C5C(=CC(=O)C(O)=C5C)[C@@]4(C)CC[C@@]3(C)C2C1 (stereo partly drawn)	·	-85%	28µM*	?	3.2µM*	?
CCN(CC)CCO[C@H]1CC[C@@]2(C)C(=CC[C@@H]3[C@H]2CC[C@]2(C)C(=O)CC[C@H]32)C1	·	10%	-13%	-6%	1%	-13%
CC(=O)c1ccc2c(c1)C1C(Cl)C(Sc3ccccc3[N+](=O)[O-])CC1C(c1ccccc1)N2 (stereo not drawn)	15µM*	-25%	?	11%	?	?

Compound activity from PubChem.
